Inconclusive results are not listed. Activity calls are given as the source filed them. Calls follow the shape of the full dose curve.
test: Cell Viability - BJ (AID 421); details: BJ fibroblast viability, qHTS;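 also: cells exposed to compound for 40 hours at 37 °C before readout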
Description: NIH Chemical Genomics Center [NCGC]
NIH Molecular Libraries Screening Centers Network [MLSCN]
National Institutes of Environmental Health Sciences [NIEHS]
National Toxicology Program [NTP]
We have developed a 1536-well cell-based assay for quantitative high throughput screening (qHTS) against a number of cell lines to determine in vitro cytotoxicity of small molecules. This particular assay uses the BJ cell line from ATCC which is derived from normal human foreskin fibroblasts.
NCGC Assay Protocol Summary:
The CellTiter-Glo luminescent cell viability assay (Promega) is a homogeneous method to measure the number of viable cells in culture. The end point readout of this assay is based on quantitation of intracellular ATP, an indicator of metabolic activity, using the luciferase reaction. Luciferase catalyzes the oxidation of beetle Luciferin to oxyluciferin and light in the presence of ATP. The luminescent signal is proportional to amount of ATP present.
Using the CellTiter-Glo luminescent cell viability assay, the amount of cellular ATP was measured in the BJ cell line with complete culture medium following compound treatment for 40 hours. The assay was performed in opaque white Kalypsys 1536-well plates. In the screen, tamoxifen and doxorubicin were used as positive controls. Library compounds were measured for their ability to cause acute toxicity in the cell line, as reflected by a decrease in intracellular ATP levels, in a concentration-dependent manner. Data were normalized to the controls for basal activity (DMSO only) and 100% inhibition (100 uM tamoxifen). AC50 values were determined from concentration-response data modeled with the standard Hill equation.
qHTS protocol fo CellTiter Glo BJ cellular assay
[Step] [Parameter] [Value] [Description]
1. Reagent; 5 uL; 1500 BJ cells/well
2. Time; 5 hr; 37 °C incubation
4. Controls; 23 nL; Tamoxifen 0.34 uM to 100 uM & Doxorubicin 0.02 nM to 100 uM
5. Time; 40 hr; 37 °C incubation
6. Reagent; 5 uL; CellTiter Glo reagent
7. Time; 20 min; Room Temperature
8. Detection; Luminescence; Viewlux plate reader
Keywords: cell viability, cytotoxicity, BJ cell line, luminescence, NTPHTS, NTPHTS_NCGC, NIEHS, EPA, DSSTox, MLSMR, MLSCN, NIH Roadmap, qHTS, NCGC
Potency is read from the fitted curve at half-maximal effect.

Row | Structure (SMILES) | Potency
1 | COC1=CC(=O)O[C@@H](/C=C/c2ccc3c(c2)OCO3)C1 | > 92 µM (inactive)
2 | O=C=NC1CCCCC1 | > 92 µM (inactive)
3 | Clc1nc(Cl)nc(Cl)n1 | > 92 µM (inactive)
4 | O=C(Cl)C(Cl)(Cl)Cl | > 92 µM (inactive)
5 | [O-][Br+2]([O-])O | > 92 µM (inactive)
6 | C=CC(C)=O | > 92 µM (inactive)
7 | CCN(CC)c1ccccc1 | > 92 µM (inactive)
8 | ClC(Cl)=C(c1ccc(Cl)cc1)c1ccc(Cl)cc1 | > 92 µM (inactive)
9 | C[N+](C)(C)Cc1ccccc1 | > 92 µM (inactive)
10 | C=CCc1ccc2c(c1)OCO2 | > 92 µM (inactive)
11 | CCOCN(C(=O)CCl)c1c(C)cccc1CC | 22.8 µM (active)
12 | Brc1ccc(Oc2cc(Br)c(Br)cc2Br)c(Br)c1 | > 92 µM (inactive)
13 | O=[N+]([O-])c1ccc(Cl)c(Cl)c1 | > 92 µM (inactive)
14 | NC(=S)Nc1ccccc1 | > 92 µM (inactive)
15 | O=[N+]([O-])c1cccc2ccccc12 | > 92 µM (inactive)
16 | C=C(C)C#N | > 92 µM (inactive)
17 | N#CCCCl | > 92 µM (inactive)
18 | Nc1ccc(Br)cc1 | > 92 µM (inactive)
19 | CCCOC(=O)c1ccccc1C(=O)OCCC | > 92 µM (inactive)
20 | C=CC(=O)OCC | > 92 µM (inactive)

Row | Structure (SMILES) | Potency
21 | Brc1ccccc1 | > 92 µM (inactive)
22 | CCCSC(=O)Cl | > 92 µM (inactive)
23 | ClC1=C(Cl)C2(Cl)C3C4C=CC(C4)C3C1(Cl)C2(Cl)Cl (stereo not given) | > 92 µM (inactive)
24 | COc1ccc(C=O)cc1OC | > 92 µM (inactive)
25 | OCC1CO1 (stereo not given) | > 92 µM (inactive)
26 | CC(C)(C)OO | > 92 µM (inactive)
27 | ClC1=C(Cl)C2(Cl)C3C4CC(C5OC45)C3C1(Cl)C2(Cl)Cl (stereo not given) | > 92 µM (inactive)
28 | CCCCOC(=O)c1ccccc1C(=O)OCCCC | > 92 µM (inactive)
29 | CNC(=O)O/N=C/C(C)(C)SC | > 92 µM (inactive)
30 | O=NN(CCO)CCO | > 92 µM (inactive)
31 | C=C(C)C(=O)OCC1CO1 (stereo not given) | > 92 µM (inactive)
32 | CC(Cl)Cl | > 92 µM (inactive)
33 | C=CCOC(C)=O | > 92 µM (inactive)
34 | C=CCOC(=O)c1ccccc1N | > 92 µM (inactive)
35 | COC1=CC(=O)OC(CCc2ccccc2)C1 (stereo not given) | > 92 µM (inactive)
36 | CC(C)(c1ccccc1)c1ccc(O)cc1 | > 92 µM (inactive)
37 | Cc1cccc(C#N)c1 | > 92 µM (inactive)
38 | CCCCOCCOP(=O)(OCCOCCCC)OCCOCCCC | > 92 µM (inactive)
39 | S=C=Nc1cccc2ccccc12 | > 92 µM (inactive)
40 | C=CC(=C)C | > 92 µM (inactive)

— PubChem BioAssay (NCATS)
